D1 PAM: human D1 dopamine receptor positive modulation; HEK293 TREx D1 cells, calcium flux, dopamine EC20 potentiation; potentiation, % at 10 µM; 0.036% of 360,000 active; in the data active means potentiation above about 30%; further: 0% is about no effect
D1 ag: activates the human D1 dopamine receptor; P21728; HEK293 T-REx D1 cells, calcium flux, agonist mode; activation, % at 2 µM; 1% of 360,000 active; AID 504660; further: 0% is about no effect
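Tetracycline-induced HEK293 TREx D1 cells, force-coupled to calcium signalling, were dye-loaded with a no-wash calcium kit. Compound was pin-added after a 10 s baseline. Fluorescence was read kinetically at 1 cycle/s for 180 s, with calcium rises flagged as agonism.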
TRHR enhancer: TRH receptor (human) allosteric enhancement; P34981; TRHR cells, fluo-8 calcium fluorescence, EC20 TRH enhancement; enhancement, % at 2 µM; 0.66% of 360,000 active; AID 493056; in the data active means enhancement above about 30%; further: 0% is about no effect
Target sequence (P34981 whole entry, looked up): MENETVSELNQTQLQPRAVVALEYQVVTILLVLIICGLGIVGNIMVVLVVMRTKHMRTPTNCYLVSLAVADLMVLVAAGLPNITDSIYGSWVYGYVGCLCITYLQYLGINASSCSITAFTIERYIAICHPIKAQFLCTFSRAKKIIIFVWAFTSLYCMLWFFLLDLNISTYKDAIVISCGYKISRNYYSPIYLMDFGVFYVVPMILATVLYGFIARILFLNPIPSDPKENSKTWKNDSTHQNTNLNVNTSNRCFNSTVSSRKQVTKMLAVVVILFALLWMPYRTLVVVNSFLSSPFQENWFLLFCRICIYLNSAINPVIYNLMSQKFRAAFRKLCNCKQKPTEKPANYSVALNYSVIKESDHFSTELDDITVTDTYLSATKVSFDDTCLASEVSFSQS
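TRHR-expressing cells loaded with fluo-8 calcium dye were read kinetically (ex 480/em 530) during compound addition, then stimulated with an EC20 of TRH (10 nM final). Enhancement of the Gq-mediated intracellular calcium response was scored.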
D1 antagonist: blocks dopamine activation of the human D1 receptor; AID 504652; P21728; activity change, negative = inhibition, % at 10 µM; 3.2% of 360,000 active; HEK293 TREx D1 cells, calcium flux, dopamine EC80; stronger effect = lower value; in the data active means activity change below about -30%; further: on the % scale 0 is the no-effect control and ±100 the full control effect
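Using tetracycline-induced force-coupled D1 Hek293 cells and a calcium dye, signals were followed for 180 s after compound, then for 180 s after EC80 dopamine, to detect inhibitors.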
TRHR ag: activates the human TRH receptor; activation, % at 2 µM; 0.18% of 360,000 active; TRHR cells, calcium flux fluo-8, FDSS agonist mode; AID 493084; further: 0% is about no effect
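Read-out: compound-evoked intracellular calcium rise in TRHR cells, fluo-8 dye, kinetic FDSS fluorescence at 1 s/cycle following a 10-cycle baseline. Cells cultured overnight before dye loading (30 min–1.5 h, RT).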
Numbers without * were called inactive; · = not tested or not shown. Hits are enriched below; roughly 4.7% of the tested compounds scored in any of these assays. Unless noted, no stated cut-off is given here; in the data, active means activation above about 30%; inactive means the rest.

SMILES	D1 PAM	D1 ag	TRHR enhancer	D1 antagonist	TRHR ag
Cc1ccc(N2C(=O)C(CC(=O)Nc3ccc(F)cc3)N(Cc3ccc4c(c3)OCO4)C2=O)cc1 (stereo unspecified)	-4	2	0	1	1
CC1Cc2cc(S(=O)(=O)N(C)c3ccc(Br)cc3)ccc2N1C(=O)C1CC1 (stereo unspecified)	-4	12	7	-26	-1
O=C(OCC(=O)N1CCCCC1)c1cc2ccccc2cc1O	4	3	-2	9	0
Cc1ccccc1CNS(=O)(=O)c1ccc2c(c1)OCCO2	-10	20	11	-32*	0
CC1CC(C)CN(CCCSc2ccccc2)C1 (stereo unspecified)	-4	10	32*	-7	0
c1ccc(-c2ccnc3ncnn23)nc1	2	2	8	-4	1
CCN(CC)c1ccc2cc(S(=O)(=O)c3ccc(Cl)cc3)c(=O)oc2c1	21	272*	7	-7	110*
COCCCNc1nc2c(c(=O)n(Cc3ccc(OC)cc3)c(=O)n2C)n1C	2	1	2	-8	0
Cc1ccc(N2CCN(C(=O)NC3CCCCC3)CC2)c(C)c1	-4	21	-5	-6	1
CCOc1ccc(CSC2=NCCN2)cc1Cl	-9	14	-8	-35*	0
CC1(C)CC(=O)c2cc(-c3nc(-c4ccc(Cl)cc4)cs3)c(=O)n(-c3ccc(F)cc3)c2C1	0	0	11	6	2
CCC(=O)Nc1ccc(CC)cc1-c1nc2ccccc2n(CC(=O)Nc2cccc(OC)c2)c1=O	-1	0	1	9	0
COc1ccccc1N1CCN(C(c2cccs2)c2nnnn2C2CCCC2)CC1 (stereo unspecified)	-5	1	-4	-35*	-1
Cc1ccccc1OCC(=O)Nc1ccncc1	-4	12	2	-18	-1
CC(=O)c1c(N=CN(C)C)nc(C)nc1-c1ccccc1	-3	0	7	17	0
Cc1cc(C)n2nc(CNS(=O)(=O)c3ccccc3)nc2n1	-2	0	-8	16	1
COc1ccc(NC(=O)c2ccc(-c3ccc(-c4noc(C)n4)cc3C)cc2)cc1N1CCN(C)CC1	-5	14	1	-57*	0
CCc1cc2c(COC(=O)c3c(C)noc3C)cc(=O)oc2cc1O	-6	4	33*	6	-1
COc1ccc(-c2noc(Cn3c(=O)c4ccccc4n(CC(=O)Nc4cccc(OC)c4)c3=O)n2)cc1	1	5	1	0	1
CC(=C/c1ccccc1)/C=N/n1c(C)n[nH]c1=S	-5	2	32*	-22	0
O=C(CSc1ccccc1C(=O)O)NC1CCCCCCC1	-3	1	-5	-9	0
Cc1ccc(C(=O)O)cc1NCc1ccncc1	0	0	30*	1	1
CCOC(=O)N1CCN(S(=O)(=O)c2ccc(OC)c(Cl)c2)CC1	-6	4	-1	-31*	1
O=[N+]([O-])c1ccc(/C=N/Nc2nc(N3CCCC3)nc(N3CCCC3)n2)o1	-1	1	-1	-13	0
CCc1nnc(NC(=O)C2Cc3ccccc3CN2S(=O)(=O)c2cccs2)s1 (stereo unspecified)	-1	2	32*	11	-1
SMILES	D1 PAM	D1 ag	TRHR enhancer	D1 antagonist	TRHR ag
CS(=O)(=O)N(CC(=O)N1CCN(c2ccc(F)cc2)CC1)c1cccc(Cl)c1	-6	8	11	-26	-1
CCC1SC(CC)C(=O)N(CC(=O)NCc2ccc(F)cc2)C1=O (stereo unspecified)	2	6	-2	0	0
Cn1cc(C(=O)NCc2ccc(Cl)cc2)c(=O)c2cc(S(=O)(=O)N3CCCCCC3)ccc21	1	9	-4	4	0
Cc1cc(N2CCCCC2)nc(NCc2ccccc2)n1	-8	81*	-19	-50*	15
CCOc1ccc(N=C2NC(=O)S/C2=C\c2ccc(Cl)cc2)cc1	-2	1	-5	-10	1
O=C(CC1CCCCC1)OCn1nnc2ccccc2c1=O	-1	2	2	-16	0
CC(=O)N1CCC(N(Cc2ccc(C)o2)C(=O)Nc2ccc(C)cc2)CC1	6	-2	5	2	0
CCOC(=O)c1cc(-c2ccccc2)n(CCCC(=O)Nc2cccc(Cl)c2C)c1C	-9	3	1	-68*	1
COc1ccc2c(c1)c1c(c(=O)n(Cc3ccccc3)c(=O)n1CC(=O)Nc1cc(C)cc(C)c1)n2C	0	1	3	2	0
Cc1c(N2C(=O)/C(=C\c3ccc(N(C)C)cc3)N(C)C2=S)c(=O)n(-c2ccccc2)n1C	0	38*	6	7	16
Cc1nn(-c2ccccc2)c(-n2cccc2)c1C(=O)NCCCN1CCN(c2ccccc2F)CC1	-4	1	4	-33*	-1
CCOc1ccc(N2CC(c3nc4ccccc4n3CCCOc3ccccc3OC)CC2=O)cc1 (stereo unspecified)	-2	5	-8	-22	1
COc1cccc(OCCn2cc(/C=N/NC(=O)c3ccncc3)c3ccccc32)c1	-3	3	14	-14	0
Cc1ccc(-n2ncc3c(NCCCn4ccnc4)ncnc32)cc1C	-3	-4	2	-60*	0
COc1ccc(N2CCN(C(=O)C(=O)c3cn(CC(=O)N4CCCCCC4)c4ccccc34)CC2)cc1	-6	1	-4	-58*	0
CCC(=O)N1CCc2cc(CNS(=O)(=O)c3cc(OC)ccc3OC)ccc21	-6	0	5	3	0
CCCNS(=O)(=O)c1ccc(NC(=O)Cc2cccs2)cc1	-8	3	2	-33*	0
Cc1ccc2[nH]c3c(NCCN4CCOCC4)ncnc3c2c1	-2	2	1	-2	0
CCOC(=O)c1c(NC(=O)c2nc(S(C)(=O)=O)ncc2Cl)sc(C(C)=O)c1C	2	1	-11	-31*	-1
COc1ccc(CNC(=O)c2ccc(CS(=O)(=O)c3ccccc3C)o2)cc1	3	3	0	0	0
COc1ccc(CNC(=O)C(CC(C)C)NS(=O)(=O)c2ccc3c(c2)oc(=O)n3C)cc1 (stereo unspecified)	-3	4	-11	-2	1
Cc1ccc(CSc2nnc(SCC(=O)N/N=C/C=C/c3ccccc3[N+](=O)[O-])s2)cc1	3	3	7	-10	1
Cc1cccc(Nc2cc(C)c3c(O)cccc3n2)c1C	-10	13	-2	-92*	6
CCOC(=O)c1c(C)[nH]c(C(=O)CN2C(=O)NC3(CCCC3)C2=O)c1C	0	2	2	29	0
CC(=O)Nc1ccc(S(=O)(=O)N2CCN=C2SCc2ccc(F)cc2)cc1	-20	37*	-2	-26	-1
CNCCC=C1c2ccccc2CCc2ccccc21	-5	21	-4	-79*	1

Bioassay records (PubChem)
